# Compound activity as filed in PubChem BioAssay.
# TR-FRET SRC-2 ct – flags TR-FRET format artefacts in PPARgamma SRC-2 recruitment agonist screen; TR-FRET artefact counter-screen; hits give high values; TR-FRET ratio at 8 µM; 200,000 tested, 0.4% active
# PPARg SRC1 recr – agonists of human PPARgamma SRC-1 coactivator recruitment | P37231 | PPARgamma-SRC-1 coactivator recruitment biochemical assay | activation, % at 8 µM | 200,000 tested, 0.41% active | AID 631; in the data active = activation above about 19%;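 also: 0% = DMSO and 100% = reference agonist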
# Target sequence (P37231 whole entry, looked up): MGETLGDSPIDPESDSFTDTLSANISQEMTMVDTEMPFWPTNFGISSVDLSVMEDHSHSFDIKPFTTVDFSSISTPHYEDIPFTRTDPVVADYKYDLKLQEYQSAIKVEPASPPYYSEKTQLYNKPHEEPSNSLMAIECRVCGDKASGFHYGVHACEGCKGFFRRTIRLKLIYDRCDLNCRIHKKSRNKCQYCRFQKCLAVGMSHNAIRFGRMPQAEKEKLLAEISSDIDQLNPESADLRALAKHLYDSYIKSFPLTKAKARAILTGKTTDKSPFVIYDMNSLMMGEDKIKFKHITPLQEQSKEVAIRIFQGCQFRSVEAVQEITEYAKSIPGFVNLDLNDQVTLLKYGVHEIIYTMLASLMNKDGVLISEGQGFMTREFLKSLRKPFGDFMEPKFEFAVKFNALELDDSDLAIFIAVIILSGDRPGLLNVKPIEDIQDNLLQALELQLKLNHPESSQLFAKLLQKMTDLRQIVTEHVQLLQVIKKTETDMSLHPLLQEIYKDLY
# PPARg SRC3 recr – agonists of human PPARgamma SRC-3 coactivator recruitment | P37231 | biochemical PPARgamma/SRC-3 coactivator recruitment assay | activation, % at 8 µM | 200,000 tested, 0.26% active | AID 731; in the data active = activation above about 23%;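 also: 0% = DMSO and 100% = reference agonist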
# SRC3 TRFRET art – flags TR-FRET format artefacts in PPARgamma SRC-3 recruitment agonist screen; AID 1048; 99,000 tested, 0.39% active; TR-FRET ratio at 8 µM; TR-FRET artefact counter-screen, PPARgamma/SRC-3 format; hits give high values
# PPARg SRC-2 ag – agonists of SRC-2 recruitment by human PPARgamma; PPARgamma LBD-SRC-2 recruitment, biochemical; activation, % at 8 µM; 200,000 tested, 0.34% active; in the data active = activation above about 22%;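 also: 0% = vehicle and 100% = reference agonist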
# SRC1 TRFRET art – flags TR-FRET format artefacts in PPARgamma SRC-1 recruitment agonist screen; TR-FRET ratio at 8 µM; 99,000 tested, 0.34% active; TR-FRET detection artefact counter-screen, emission ratio; hits give high values; in the data active = TR-FRET ratio above about 2300
# PPARg SRC2 conf – confirmation of agonists of SRC-2 recruitment by human PPARgamma; biochemical SRC-2 recruitment by PPARgamma; shares compounds with PPARg SRC3 recr; 790 tested, 52% active; activation, % at 8 µM; in the data active = activation above about 22%;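 also: 0% = vehicle alone and 100% = reference agonist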
# PPARg SRC1 ag – confirmation of agonists of SRC-1 recruitment by human PPARgamma. AID 1300. shares compounds with PPARg SRC3 recr. 790 tested, 43% active. activation, % at 8 µM. PPARgamma–SRC-1 coactivator recruitment biochemical assay; in the data active = activation above about 20%;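 also: 0% = vehicle wells and 100% = reference agonist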
# PPARg SRC3 ag – human PPARgamma SRC-3 recruitment agonism, confirmation | shares compounds with PPARg SRC3 recr | biochemical PPARgamma-SRC-3 coactivator recruitment, agonist mode | activation, % at 8 µM | 790 tested, 29% active | AID 1301; in the data active = activation above about 24%;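 also: 0% = vehicle wells and 100% = reference agonist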
# * hit, by the source's call; nt = no result shown. Rows were chosen to be rich in hits. Some 0.84% of all compounds tested hit in one or more screens of this group. Rule as the data show it, unless noted: active = TR-FRET ratio above about 2000; inactive = the rest.
SMILES,TR-FRET SRC-2 ct,PPARg SRC1 recr,PPARg SRC3 recr,SRC3 TRFRET art,PPARg SRC-2 ag,SRC1 TRFRET art,others
CC(=O)NC1C(OC(=O)Cc2ccccc2)OC(COC(C)=O)C(OC(C)=O)C1OC(C)=O (stereo not drawn),1536,8.9,2.6,1477,-3.7,2095,
CC(=O)Nc1ccccc1C(=O)C(=O)Nc1cccc(C(=O)N2CCC3(CC2)OCCO3)c1,1597,0.1,2.3,1595,-7.0,1794,
c1ccc2c(c1)[nH]c1cnccc12,1759,8.4,5.7,1611,4.8,1918,
Cc1c2ccncc2c(C)c2c1[nH]c1ccccc12,1611,26.9*,6.3,1767,7.6,2068,
Cc1ccccc1-n1c(O)c(C=Nc2ccc(N(C)C)cc2)c(=O)[nH]c1=O,2050*,15.2,25.7*,nt,22.7*,nt,PPARg SRC2 conf=6.8;PPARg SRC1 ag=10.1;PPARg SRC3 ag=5.3
O=C1Nc2ccccc2/C1=C/c1cnc[nH]1,1808,12.4,33.2*,nt,17.4,nt,
Cc1cccc(NP(=O)(Oc2ccccc2F)Oc2ccccc2F)c1C,1715,7.1,2.4,1742,-4.5,2320*,
COc1ccc(C(=O)C23CN4CN(CN(C4)C2)C3)cc1,1613,-6.5,-6.0,1554,3.3,1575,
Cn1c(=O)cc(SCC(=O)N2CCC3(CC2)OCCO3)c2ccccc21,2418*,43.8*,60.3*,nt,38.7*,nt,PPARg SRC2 conf=33.0*;PPARg SRC1 ag=20.2*;PPARg SRC3 ag=22.8
c1cncc(CNC2CCCC2)c1,1583,40.1*,-1.4,1585,0.1,3393*,
C=CCn1c(O)c(C=Nc2ccc(N(CC)CC)cc2)c(=O)[nH]c1=O,1780,7.5,25.8*,nt,17.9,nt,PPARg SRC2 conf=8.7;PPARg SRC1 ag=9.5;PPARg SRC3 ag=8.5
CC1(C)CN2C(c3ccc(Cl)cc3)N2C1 (stereo not drawn),1346,-2.0,2.6,nt,7.1,nt,
COc1ccc(C(=O)C(C)(C)NO)cc1,1650,2.5,27.5*,nt,3.4,nt,
CC(NC(=O)Cc1cccc2ccccc12)C(=O)N1CCC(=O)CC1 (stereo not drawn),1628,-0.7,-2.4,1643,-6.1,1922,
O=c1[nH]c(=O)n(Cc2ccccc2Cl)c(O)c1C=Nc1ccc(F)cc1,1683,5.7,7.0,1372,-5.4,1817,
Cc1cccc(N=Cc2c(O)n(-c3ccccc3C)c(=O)[nH]c2=O)c1,1341,-1.6,-10.2,nt,0.3,nt,
